From PubChem BioAssay
Where “and” joins values, the source holds several entries; their conditions need not be identical. Equal entries are not always repeated. For some of these results: Entries with a potency or affinity are not part of this list. Some compounds were tested as several samples or in several runs, with calls that do not always agree. Calls of active or inactive are those of the source. Unless noted, how the calls were made is not given here.

Columns and labels:
[1] = antimalarial activity against Dd2 strain (AID 2302;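 active means growth inhibition above 50% at the single 2 µM test dose, taken to imply half-maximal potency below 2 µM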;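 further: 0% = DMSO untreated growth and 100% = chloroquine plus artemisinin killed control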); settings: P. falciparum Dd2 in RBCs, LDH growth readout, 72 h; at 2 µM; stronger effect = higher value
[2] = human hepatoma cell viability loss – ATP luminescence, cytotoxicity control for P. falciparum antimalarial project, primary screen (AID 2303;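 active means inhibition above 50%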;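 further: 0% = DMSO wells and 100% = digitonin-killed cells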); settings: HepG2 viability, 24-48 h, at 10 µM, stronger effect = higher value
[3] = target: L-lactate dehydrogenase (Plasmodium falciparum (isolate CDC / Honduras)) (UniProt Q27743); assay: PfLDH activity inhibition – cell lysate, 3D7 strain, counter-screen for P. falciparum growth inhibition project (AID 2304);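 further: 0% = vehicle and 100% = reference inhibitor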; settings: P. falciparum 3D7 crude extract, LDH APAD/NBT absorbance; at 2 µM; stronger effect = higher value
Chain of L-lactate dehydrogenase (Plasmodium falciparum (isolate CDC / Honduras)) (Q27743 whole entry, looked up): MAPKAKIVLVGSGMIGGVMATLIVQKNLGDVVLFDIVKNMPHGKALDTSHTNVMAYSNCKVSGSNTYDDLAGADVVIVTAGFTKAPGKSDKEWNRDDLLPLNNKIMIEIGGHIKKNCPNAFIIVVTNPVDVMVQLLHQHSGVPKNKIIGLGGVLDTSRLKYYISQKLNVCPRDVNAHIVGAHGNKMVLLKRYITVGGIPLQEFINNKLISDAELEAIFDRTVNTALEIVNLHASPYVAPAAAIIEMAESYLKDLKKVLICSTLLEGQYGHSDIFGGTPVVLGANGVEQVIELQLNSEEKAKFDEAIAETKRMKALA

[4] = inhibition of 3D7 malaria parasite growth – strain 3D7 (AID 2306);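 further: 0% = DMSO wells and 100% = chloroquine plus artemisinin control wells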; settings: P. falciparum 3D7 erythrocytic growth, LDH absorbance, 72 h; at 2 µM; stronger effect = higher value
[5] = target: Calcium-dependent protein kinase 1 (Plasmodium falciparum (isolate 3D7)) (UniProt P62344); assay: PfCDPK1 kinase inhibitors, biochemical, TCAMS library (AID 1159585; cut-off not given, nearly all actives have IC50 up to about 0.98 µM;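 further: inhibitors leave more ATP so luminescence rises with inhibition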); settings: recombinant PfCDPK1, Kinase-Glo ATP depletion luminescence
Chain of Calcium-dependent protein kinase 1 (Plasmodium falciparum (isolate 3D7)) (P62344 whole entry, looked up): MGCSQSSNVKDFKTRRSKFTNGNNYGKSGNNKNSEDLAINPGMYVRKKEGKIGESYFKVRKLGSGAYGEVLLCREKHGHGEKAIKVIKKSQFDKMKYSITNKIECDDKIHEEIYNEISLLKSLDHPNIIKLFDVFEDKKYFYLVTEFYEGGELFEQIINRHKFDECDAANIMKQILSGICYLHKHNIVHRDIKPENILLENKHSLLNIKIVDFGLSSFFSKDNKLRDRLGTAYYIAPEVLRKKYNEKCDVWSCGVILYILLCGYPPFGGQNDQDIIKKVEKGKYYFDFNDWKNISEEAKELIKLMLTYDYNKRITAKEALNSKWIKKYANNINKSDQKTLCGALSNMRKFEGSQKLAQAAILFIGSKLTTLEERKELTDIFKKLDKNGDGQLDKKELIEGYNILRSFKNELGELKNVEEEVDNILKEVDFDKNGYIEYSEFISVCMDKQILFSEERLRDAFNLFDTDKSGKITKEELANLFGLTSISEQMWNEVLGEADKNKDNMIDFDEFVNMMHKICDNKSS

[6] = target: Plasmodium falciparum protein kinase 6 (PK6, PF3D7_1337100) (UniProt Q8IDW1); assay: PfPK6 kinase inhibitors, biochemical, TCAMS library (AID 1159586); settings: recombinant PfPK6, Kinase-Glo ATP depletion luminescence
Chain of Plasmodium falciparum protein kinase 6 (PK6, PF3D7_1337100) (Q8IDW1 1-305): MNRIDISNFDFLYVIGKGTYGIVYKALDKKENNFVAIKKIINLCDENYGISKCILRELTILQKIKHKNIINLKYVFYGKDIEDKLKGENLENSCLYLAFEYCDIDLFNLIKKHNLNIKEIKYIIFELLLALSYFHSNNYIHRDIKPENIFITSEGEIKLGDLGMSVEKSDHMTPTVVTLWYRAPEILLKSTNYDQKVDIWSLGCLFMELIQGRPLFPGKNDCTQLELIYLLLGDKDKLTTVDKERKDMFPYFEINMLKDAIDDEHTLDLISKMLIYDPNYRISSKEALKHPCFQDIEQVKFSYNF

[7] = target: Protein kinase 7 (PK7), Plasmodium falciparum 3D7 (PF3D7_0213400) (UniProt Q7YTF7); assay: inhibition of Plasmodium PK7 catalytic activity – biochemical, TCAMS antimalarial set, Kinase-Glo luminescence (AID 1159587); settings: recombinant PfPK7, Kinase-Glo ATP depletion luminescence
Chain of Protein kinase 7 (PK7), Plasmodium falciparum 3D7 (PF3D7_0213400) (Q7YTF7 1-343): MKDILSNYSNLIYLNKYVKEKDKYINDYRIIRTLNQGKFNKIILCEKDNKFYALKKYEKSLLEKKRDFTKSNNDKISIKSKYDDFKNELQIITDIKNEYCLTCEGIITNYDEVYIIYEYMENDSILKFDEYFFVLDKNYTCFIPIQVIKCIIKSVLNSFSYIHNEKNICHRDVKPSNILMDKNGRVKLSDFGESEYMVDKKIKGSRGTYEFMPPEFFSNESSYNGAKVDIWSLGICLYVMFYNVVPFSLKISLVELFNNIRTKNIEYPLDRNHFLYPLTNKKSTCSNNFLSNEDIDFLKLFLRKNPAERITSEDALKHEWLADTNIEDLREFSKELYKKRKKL

[8] = target: Calcium-dependent protein kinase 4 (Plasmodium falciparum (isolate 3D7)) (UniProt Q8IBS5); assay: PfCDPK4 kinase inhibitors, biochemical, TCAMS library (AID 1159588; cut-off not given, nearly all actives have IC50 up to about 0.91 µM); settings: recombinant PfCDPK4, Kinase-Glo ATP depletion luminescence
Chain of Calcium-dependent protein kinase 4 (Plasmodium falciparum (isolate 3D7)) (Q8IBS5 whole entry, looked up): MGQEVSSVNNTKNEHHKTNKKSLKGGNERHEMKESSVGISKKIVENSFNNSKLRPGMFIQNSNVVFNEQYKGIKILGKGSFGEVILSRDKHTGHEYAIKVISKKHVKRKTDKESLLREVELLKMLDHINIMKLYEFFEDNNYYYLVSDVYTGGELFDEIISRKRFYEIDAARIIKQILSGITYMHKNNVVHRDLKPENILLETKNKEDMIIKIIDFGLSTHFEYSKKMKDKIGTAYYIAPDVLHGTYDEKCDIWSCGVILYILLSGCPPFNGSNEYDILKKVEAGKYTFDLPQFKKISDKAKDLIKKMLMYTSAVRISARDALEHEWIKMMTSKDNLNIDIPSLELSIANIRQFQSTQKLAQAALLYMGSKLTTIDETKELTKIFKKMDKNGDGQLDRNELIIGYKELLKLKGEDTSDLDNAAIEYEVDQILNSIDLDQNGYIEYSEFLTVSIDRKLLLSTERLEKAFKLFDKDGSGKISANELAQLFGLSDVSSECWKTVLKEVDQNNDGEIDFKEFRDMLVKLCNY

O=C(CCC(=O)c1ccc2c3c(cccc13)CC2)NC1CCC(CN2CCC(c3c[nH]c4ccccc34)CC2)CC1 (centres undefined)
inactive: growth inhibition [1] 13% | inhibition [2] 34% | inhibition [3] -1% | outcome [5] | outcome [6] | outcome [7] | outcome [8]
active: growth inhibition [4] 96%

C#CCN1CCC2=C(C1)c1c(O)cc(C(C)C(C)CCc3ccc(F)cc3)cc1OC2(C)C (centres undefined)
inactive: inhibition [2] 10% | inhibition [3] 3% | outcome [5] | outcome [6] | outcome [7] | outcome [8]
active: growth inhibition [1] 99% | growth inhibition [4] 100%

OC1(CNCc2ccccc2)CCN(CCc2c[nH]c3ccc(F)cc23)CC1
active: growth inhibition [4] 100%
inactive: growth inhibition [1] 4% | inhibition [2] 39% | inhibition [3] -2% | outcome [5] | outcome [6] | outcome [7] | outcome [8]

CC(=O)C1(c2ccccc2)CCN(CCC2(c3ccc(Cl)c(Cl)c3)CN(C(=O)Nc3cccc(C(F)(F)F)c3)CCO2)CC1 (centres undefined)
inactive: inhibition [2] 24% | inhibition [3] 8% | outcome [5] | outcome [6] | outcome [7] | outcome [8]
active: growth inhibition [1] 66% | growth inhibition [4] 95%

COC(=O)c1ccc(CC(C)NCC(O)c2ccccc2Cl)cc1 (centres undefined)
active: growth inhibition [1] 55% | growth inhibition [4] 94%
inactive: inhibition [2] 1% | inhibition [3] 1% | outcome [5] | outcome [6] | outcome [7] | outcome [8]

CC(Cc1ccc(SC(C)(C)C)cc1)NCC(O)c1cccc(Cl)c1 (centres undefined)
inactive: inhibition [2] 14% | inhibition [3] -7% | outcome [5] | outcome [6] | outcome [7] | outcome [8]
active: growth inhibition [1] 99% | growth inhibition [4] 99%

O=C(Nc1ccccc1C(F)(F)F)NC1CCC(CN2CCC(c3c[nH]c4ccccc34)CC2)CC1 (centres undefined)
active: growth inhibition [4] 86% and 96%
inactive: growth inhibition [1] 12% and 42% | inhibition [2] 34% and 46% | inhibition [3] -3% | outcome [5] | outcome [6] | outcome [7] | outcome [8]

c1ccc(C(OCCC2CCN(Cc3cccnc3)CC2)c2ccccc2)cc1
active: growth inhibition [1] 98% | growth inhibition [4] 99%
inactive: inhibition [2] 12% | inhibition [3] 5% | outcome [5] | outcome [6] | outcome [7] | outcome [8]

CCOC(C(=O)OCCN(C(C)C)C(C)C)(c1ccccc1)c1ccccc1
active: growth inhibition [4] 97%
inactive: growth inhibition [1] 4% | inhibition [2] 4% | inhibition [3] -2% | outcome [5] | outcome [6] | outcome [7] | outcome [8]

CC(C)CNCc1ccc(-c2cccc(CN(C(=O)Nc3ccccc3)C3CCN(Cc4ccccc4)CC3)c2)cc1
active: growth inhibition [1] 95% | growth inhibition [4] 101%
inactive: inhibition [2] 48% | inhibition [3] 4% | outcome [5] | outcome [6] | outcome [7] | outcome [8]

COc1ccc(OC)c(CNCC(O)c2cc(C(F)(F)F)cc(C(F)(F)F)c2)c1 (centres undefined)
active: growth inhibition [1] 100% | growth inhibition [4] 92%
inactive: inhibition [2] 7% | inhibition [3] 6% | outcome [5] | outcome [6] | outcome [7] | outcome [8]

O=C(NC1CCC(CN2CCC(c3c[nH]c4ccccc34)CC2)CC1)c1cc(-c2ccc(F)cc2F)ccc1O (centres undefined)
inactive: inhibition [2] 30% | inhibition [3] 0% | outcome [5] | outcome [6] | outcome [7] | outcome [8]
active: growth inhibition [1] 101% | growth inhibition [4] 101%

CN1CC=C(c2c[nH]c3ccc(OC(=O)c4ccccc4)cc23)C1
active: growth inhibition [1] 97% | growth inhibition [4] 96%
inactive: inhibition [2] 12% | inhibition [3] 1% | outcome [5] | outcome [6] | outcome [7] | outcome [8]

Cc1[nH]c2ccccc2c1C1=CCN(CCN2CCCc3c(Br)cccc3C2=O)CC1
active: growth inhibition [1] 90% | growth inhibition [4] 95%
inactive: inhibition [2] 10% | inhibition [3] -1% | outcome [5] | outcome [6] | outcome [7] | outcome [8]

C=C[C@H]1CN2CC[C@H]1C[C@H]2[C@H](OS(=O)(=O)O)c1ccnc2ccccc12
active: growth inhibition [4] 99%
inactive: growth inhibition [1] 15% | inhibition [2] 8% | inhibition [3] 5% | outcome [5] | outcome [6] | outcome [7] | outcome [8]

O=C(Nc1cc(C(F)(F)F)cc(C(F)(F)F)c1)N1CCC(CN2CCC(c3c[nH]c4ccccc34)CC2)CC1
active: growth inhibition [1] 99% | growth inhibition [4] 100%
inactive: inhibition [2] 42% | inhibition [3] -1% | outcome [5] | outcome [6] | outcome [7] | outcome [8]

O=C(/C=C/c1ccc(Cl)c(Cl)c1)N1CCC(CN2CCC(c3c(-c4ccccc4)[nH]c4ccccc34)CC2)CC1
inactive: inhibition [2] 43% | inhibition [3] -8% | outcome [5] | outcome [6] | outcome [7] | outcome [8]
active: growth inhibition [1] 99% | growth inhibition [4] 101%

CCCCCCC(C)(C)c1cc(O)c2c(c1)OC(C)(C)c1ccncc1-2
active: growth inhibition [1] 99% | growth inhibition [4] 95%
inactive: inhibition [2] 4% | inhibition [3] 1% | outcome [5] | outcome [6] | outcome [7] | outcome [8]

CC(=O)Nc1ccc(CN2CCC(N(C)c3ccc(NC(=O)c4cccc(C)c4)cc3)CC2)cc1
inactive: inhibition [2] -7% | inhibition [3] -4% | outcome [5] | outcome [6] | outcome [7] | outcome [8]
active: growth inhibition [1] 50% | growth inhibition [4] 91%

COc1cc2c(c(OC)c1OC)C[C@H]1c3c(cc4c(c3-2)OCO4)CCN1C
inactive: growth inhibition [1] 30% | inhibition [2] 7% | inhibition [3] -1% | outcome [5] | outcome [6] | outcome [7] | outcome [8]
active: growth inhibition [4] 84%

CC[C@H]1CN2CC[C@@H]1C[C@H]2[C@H](O)c1cc(-c2c(C)noc2C)nc2ccc(OC)cc12
inactive: inhibition [2] 4% | inhibition [3] -1% | outcome [5] | outcome [6] | outcome [7] | outcome [8]
active: growth inhibition [1] 98% | growth inhibition [4] 100%

O=C(NC1CCC(CN2CCC(c3c[nH]c4ccccc34)CC2)CC1)c1ccc(-c2cc(C(F)(F)F)ccc2Cl)o1 (centres undefined)
inactive: growth inhibition [1] 34% | inhibition [2] 5% | inhibition [3] 3% | outcome [5] | outcome [6] | outcome [7] | outcome [8]
active: growth inhibition [4] 102%

O=C(/C=C/c1ccc(Cl)c(Cl)c1)N1CC[C@H]2C[C@H](N3CCC(c4c[nH]c5ccccc45)CC3)CC[C@@H]2C1
active: growth inhibition [1] 99% | growth inhibition [4] 100%
inactive: inhibition [2] 31% | inhibition [3] 0% | outcome [5] | outcome [6] | outcome [7] | outcome [8]

CC(=O)C1(c2ccccc2)CCN(CCC(NC(=O)c2cc(C(F)(F)F)cc(C(F)(F)F)c2)c2ccc(Cl)c(Cl)c2)CC1 (centres undefined)
active: growth inhibition [1] 82% | growth inhibition [4] 91%
inactive: inhibition [2] 9% | inhibition [3] 2% | outcome [5] | outcome [6] | outcome [7] | outcome [8]

Cc1ccc(C[C@@H](C)NC[C@H](O)c2cccc(C(F)(F)F)c2)cc1
active: growth inhibition [1] 79% and 97% | growth inhibition [4] 101% and 99%
inactive: inhibition [2] 10% and 6% | inhibition [3] -4% and 1% | outcome [5] | outcome [6] | outcome [7] | outcome [8]

O=C(/C=C/c1ccc(C(F)(F)F)cc1)NC1CCC(CN2CCC(c3c[nH]c4ccccc34)CC2)CC1 (centres undefined)
active: growth inhibition [1] 97% and 100% | growth inhibition [4] 98% and 101%
42% (inactive) and 73% (active): inhibition [2]
inactive: inhibition [3] -2% and -3% | outcome [5] | outcome [6] | outcome [7] | outcome [8]

NCc1cccc(-c2cccc(CN(C(=O)Nc3ccccc3)C3CCN(Cc4ccccc4)CC3)c2)c1
inactive: growth inhibition [1] 8% | inhibition [2] 3% | inhibition [3] -2% | outcome [5] | outcome [6] | outcome [7] | outcome [8]
active: growth inhibition [4] 99%

O=C(NCCCCN1CCC(c2ccc3c(c2OCCO)CCCC3)CC1)c1sc(-c2ccc(C(F)(F)F)cc2)nc1CO
active: growth inhibition [4] 95%
inactive: growth inhibition [1] 20% | inhibition [2] 37% | inhibition [3] -6% | outcome [5] | outcome [6] | outcome [7] | outcome [8]

O=C(NC1CCC(CN2CCC(c3c[nH]c4ccccc34)CC2)CC1)c1cnn(-c2ccccc2)c1-c1ccccc1Cl (centres undefined)
inactive: growth inhibition [1] 11% | inhibition [3] -6% | outcome [5] | outcome [6] | outcome [7] | outcome [8]
active: inhibition [2] 66% | growth inhibition [4] 95%

O=C(NC1CCC(CN2CCC(c3c[nH]c4ccccc34)CC2)CC1)[C@H]1Cc2ccccc2CN1 (some centres undefined)
active: growth inhibition [4] 89%
inactive: growth inhibition [1] 35% | inhibition [2] 29% | inhibition [3] 3% | outcome [5] | outcome [6] | outcome [7] | outcome [8]

CCCc1cc([C@@H](O)[C@@H]2C[C@@H]3CCN2C[C@@H]3CC)c2ccccc2n1
inactive: inhibition [2] 9% | inhibition [3] 2% | outcome [5] | outcome [6] | outcome [7] | outcome [8]
active: growth inhibition [1] 57% | growth inhibition [4] 100%

CN(C)CCc1c[nH]c2ccc(C(=O)Nc3ccc(-c4ccncc4)cc3)cc12
inactive: growth inhibition [1] 46% | inhibition [2] 23% | inhibition [3] -7% | outcome [5] | outcome [6] | outcome [7] | outcome [8]
active: growth inhibition [4] 99%

CCCCn1c(C)c(C(=O)OCC)c2cc(OC(C)=O)c(Br)cc21
inactive: inhibition [2] -8% | inhibition [3] -1% | outcome [5] | outcome [6] | outcome [7] | outcome [8]
active: growth inhibition [1] 79% | growth inhibition [4] 98%

CC[C@H]1CN2CC[C@H]1C[C@H]2[C@H](O)c1cc(-c2cccc(C)c2)nc2ccc(OC)cc12
active: growth inhibition [1] 100% | growth inhibition [4] 100%
inactive: inhibition [2] 15% | inhibition [3] 3% | outcome [5] | outcome [6] | outcome [7] | outcome [8]

COc1ccc(C[C@@H](C)NC[C@H](O)c2cccc(Cl)c2)cc1F
inactive: inhibition [2] 2% | inhibition [3] -2% | outcome [5] | outcome [6] | outcome [7] | outcome [8]
active: growth inhibition [1] 76% | growth inhibition [4] 88%

CC[C@H]1CN2CC[C@H]1C[C@H]2[C@H](O)c1cc(/C=C/c2ccc(F)cc2)nc2ccc(OC)cc12
inactive: inhibition [3] -1% | outcome [5] | outcome [6] | outcome [7] | outcome [8]
active: growth inhibition [1] 99% | inhibition [2] 55% | growth inhibition [4] 99%

O=C(/C=C/C=C/c1ccccc1)NC1CCC(CN2CCC(c3c[nH]c4ccccc34)CC2)CC1 (centres undefined)
inactive: inhibition [2] 49% | inhibition [3] 7% | outcome [5] | outcome [6] | outcome [7] | outcome [8]
active: growth inhibition [1] 66% | growth inhibition [4] 100%

CC[C@H]1CN2CC[C@H]1C[C@@H]2[C@@H](O)c1cc(Cl)nc2ccc(OC)cc12
active: growth inhibition [1] 82% | growth inhibition [4] 98%
inactive: inhibition [2] -9% | inhibition [3] -2% | outcome [5] | outcome [6] | outcome [7] | outcome [8]
